In PubChem BioAssay (NCATS):
Inconclusive results are not listed. A call without a number means that no potency is given here. Active and inactive are the calls of the source. Unless noted, the call rests on the fitted dose curve; in most records, active means well fitted curve in the direction sought with a large enough effect; inconclusive means small, poorly fitted or top-dose-only effect, or another doubt; inactive means no such curve, though single readings can be large; an effect the other way counts as inactive or inconclusive.

Experiments:
[1] = qHTS for Inhibitors of Plasmodium falciparum (DD2) proliferation (AID 504314);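 further: parasite DNA measured by SYBR Green fluorescence after red cell lysis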; conditions: P. falciparum Dd2 in erythrocytes, SYBR Green growth, 72 h; series mostly up to 6.11 µM
Procedure, shortened: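 Quantitative HTS growth inhibition: SYBR Green I binding to parasite DNA after 72 h drug exposure of infected erythrocytes (0.3% parasitemia, 2.5% hematocrit). Signals normalized per plate to inhibitor and vehicle wells.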

[2] = qHTS for Inhibitors of Plasmodium falciparum (GB4) proliferation (AID 504315); further: nearly all actives have a fitted effect of over 50% in size; conditions: P. falciparum GB4 in erythrocytes, SYBR Green DNA, 72 h; series mostly up to 6.7 µM
Procedure, shortened: (§1)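 Erythrocytes infected with P. falciparum line (0.3% parasitemia, 2.5% hematocrit final) incubated with compounds 72 h at 37 °C, 5% CO2; SYBR Green lysis buffer added, fluorescence read next day. Normalized to 0.29 uM artemisinin and DMSO.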

[3] = qHTS for Inhibitors of Plasmodium falciparum (7G8) proliferation (AID 504316); further: nearly all actives have a fitted effect of over 65% in size; conditions: P. falciparum 7G8 in erythrocytes, SYBR Green DNA, 72 h; series mostly up to 6.7 µM
Procedure, shortened: as §1

[4] = qHTS for Inhibitors of Plasmodium falciparum (HB3) proliferation (AID 504318); further: nearly all actives have a fitted effect of over 60% in size; conditions: P. falciparum HB3 in erythrocytes, SYBR Green DNA, 72 h; series mostly up to 7.21 µM
Procedure, shortened: as §1

[5] = qHTS for Inhibitors of Plasmodium falciparum (CP250) proliferation (AID 504320); conditions: P. falciparum CP250 in erythrocytes, SYBR Green DNA, 72 h; series mostly up to 6.7 µM
Procedure, shortened: as §1

[6] = target: Atrial natriuretic peptide receptor 1 (Homo sapiens) (UniProt P16066); test: Natriuretic polypeptide receptor (hNpr1) antagonism - Pilot CMLD screen (AID 1347052; calls by dose curve;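 further: cGMP level read as GloSensor luciferase luminescence after agonist stimulation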; further: potency means the concentration at half of the fitted maximal effect); conditions: HEK293 hNpr1 GloSensor cGMP luminescence, ANP-stimulated; series mostly up to 9.22 µM
Atrial natriuretic peptide receptor 1 (Homo sapiens), sequence (P16066 whole entry, looked up): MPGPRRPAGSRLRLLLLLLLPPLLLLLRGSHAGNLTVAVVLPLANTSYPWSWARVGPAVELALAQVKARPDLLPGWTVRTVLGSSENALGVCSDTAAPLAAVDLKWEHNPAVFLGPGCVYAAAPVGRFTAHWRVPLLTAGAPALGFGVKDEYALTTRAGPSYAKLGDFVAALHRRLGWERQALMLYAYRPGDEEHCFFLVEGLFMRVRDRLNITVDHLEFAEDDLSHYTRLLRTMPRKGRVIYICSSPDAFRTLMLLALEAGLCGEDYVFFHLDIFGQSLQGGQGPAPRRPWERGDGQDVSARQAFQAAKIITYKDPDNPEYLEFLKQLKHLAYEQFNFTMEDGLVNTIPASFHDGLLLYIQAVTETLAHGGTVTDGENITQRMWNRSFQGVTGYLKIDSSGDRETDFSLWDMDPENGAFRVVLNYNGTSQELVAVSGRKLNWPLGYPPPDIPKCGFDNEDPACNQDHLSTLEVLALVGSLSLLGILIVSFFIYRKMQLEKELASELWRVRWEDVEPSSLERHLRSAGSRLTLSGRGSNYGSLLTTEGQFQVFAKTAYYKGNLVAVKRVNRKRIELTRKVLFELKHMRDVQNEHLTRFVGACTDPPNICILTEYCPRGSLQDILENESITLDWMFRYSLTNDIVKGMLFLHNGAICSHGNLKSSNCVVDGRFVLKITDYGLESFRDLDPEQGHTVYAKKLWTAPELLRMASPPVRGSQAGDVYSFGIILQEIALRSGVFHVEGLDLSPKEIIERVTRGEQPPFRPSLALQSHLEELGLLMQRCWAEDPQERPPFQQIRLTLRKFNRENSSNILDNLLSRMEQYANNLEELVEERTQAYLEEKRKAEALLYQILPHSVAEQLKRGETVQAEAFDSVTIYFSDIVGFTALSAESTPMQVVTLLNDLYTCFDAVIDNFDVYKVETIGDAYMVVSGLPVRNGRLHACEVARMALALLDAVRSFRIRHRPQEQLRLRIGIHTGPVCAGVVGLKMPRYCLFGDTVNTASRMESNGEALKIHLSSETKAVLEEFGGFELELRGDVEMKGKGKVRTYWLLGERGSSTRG

SMILES	Potency [1]	Potency [2]	Potency [3]	Potency [4]	Potency [5]	Potency [6]
COC(=O)[C@@H](O)CC[C@@H](C)Cc1c(OC)c(OC)c(C)c(OC)c1OC	inactive	inactive	inactive	inactive	inactive	inactive
COC(=O)C1(C(=O)OC)CC=CCc2ccccc2[C@H]1C[N+](=O)[O-]	inactive	inactive	inactive	inactive	inactive	inactive
C=CCOC(=O)C(C(C)=O)[C@@H](NC(=O)OC)c1cccs1 (stereo partly drawn)	inactive	inactive	inactive	inactive	inactive	inactive
C[C@H]1[C@H](O)[C@@H](N=[N+]=[N-])CCO[C@H]1c1ccccc1	inactive	inactive	inactive	inactive	inactive	inactive
CC(C)CON=C1C[C@@H](O)[C@@H](O)[C@@H]2[C@H]3C(=O)N(Cc4ccccc4)C(=O)[C@@H]3CC[C@@H]12	inactive	inactive	inactive	inactive	inactive	inactive
COC(=O)c1cc(C(=O)OC)n2ccc3cc(OC)c(OC)cc3c12	inactive	inactive	inactive	inactive	inactive	531 nM (active)
CN1c2ccccc2[C@@]2(O)C(=O)[C@@]1(C)[C@@H]1CCC=C[C@H]12	inactive	inactive	inactive	inactive	inactive	inactive
CC(C)[C@@H](OCc1ccccc1)[C@H](C)C=NOC[C@@H](O)[C@H]1O[C@@H]2OC(C)(C)O[C@H]2[C@@H]1O	inactive	inactive	inactive	inactive	inactive	inactive
C=CCN1C(=O)[C@]2(OCCC=C[C@H]2C)c2c(Br)cccc21	inactive	inactive	inactive	inactive	inactive	inactive
C[C@@H]1C=CCCO[C@]12C(=O)N(Cc1ccccc1C(F)(F)F)c1ccccc12	inactive	inactive	inactive	inactive	inactive	inactive
COc1ccc2c(c1)C(=O)[C@@H](OC(=O)Nc1cc(OC)c(OC)c(OC)c1)[C@H](c1ccc(OC)c(Br)c1)O2	inactive	inactive	inactive	inactive	inactive	inactive
CCCCC1=CC2=C(c3ccco3)C(=O)C(C)(OC(=O)c3ccc(OC)cc3)C(=O)C2=CN1CCCN(CC)CC (stereo not drawn)	inactive	inactive	inactive	inactive	inactive	inactive
COC(=O)NCC=Cc1nc(CCCO)co1	inactive	inactive	inactive	inactive	inactive	inactive
COC(=O)CCCC1=CC2=CC(=O)C(C)(OC(=O)c3cccs3)C(=O)C2=CN1C1CCCCC1 (stereo not drawn)	inactive	inactive	inactive	inactive	inactive	inactive
O=C1CCC=C1C(O)CCc1ccccc1 (stereo not drawn)	inactive	inactive	inactive	inactive	inactive	inactive
CCN1C(=NCCOC)N[C@@H](c2ccccc2)[C@H](C(=O)OC)[C@H]1C	inactive	inactive	inactive	inactive	inactive	inactive
COCC=CC1=CC2=CC(=O)C(C)(OC(=O)c3cnc4ccccc4n3)C(=O)C2=CN1Cc1ccccc1 (stereo not drawn)	inactive	inactive	inactive	inactive	inactive	inactive
COC(=O)CC=C[C@H](C)[C@H](Cc1ccccc1Br)OC	inactive	inactive	inactive	inactive	inactive	inactive
COC(=O)N[C@H](CC(C)=O)c1ccccc1	inactive	inactive	inactive	inactive	inactive	inactive
CCOC(=O)C1(C(=O)OCC)Cc2ccc(C(C)=O)cc2C1	inactive	inactive	inactive	inactive	inactive	inactive
COC(=O)C[C@H]1c2ccccc2C2=C(C[C@@H](C)[C@H]3C(=O)NC(=O)[C@@H]23)N1C(=O)OC	inactive	inactive	inactive	inactive	inactive	inactive
CC1(OC(=O)CCc2ccccc2)C(=O)C=C2C=C(C3CC3)OC=C2C1=O (stereo not drawn)	inactive	inactive	inactive	inactive	inactive	inactive
C=CCOC(=O)NC(c1ccc(F)c(F)c1)C(C(C)=O)C(=O)OC (stereo not drawn)	inactive	inactive	inactive	inactive	inactive	inactive
